Experimental data taken from the supplement of paper PMC3484114.
± gives the standard deviation.

system: OVCAR-3-derived ovarian cancer stem-like cells (spheroids); assay: cell growth relative to untreated control; higher = more growth (less inhibition); conditions: 2.29 µM; 96 h
Summary of the method: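 Stem-like cells derived from OVCAR-3 spheroids were dissociated with trypsin and seeded at 50,000 cells/mL in stem cell medium in ultra-low attachment 96-well plates, then preincubated for 24 h. Each compound was added at 2.29 uM to 4 replicate wells and left for 96 h at 37°C, 5% CO2. Viability came from TOX8 resazurin fluorescence (ex 560/em 590 nm) read after 4 h. Percent growth was expressed relative to untreated wells, after blank subtraction and removal of outliers by the Grubbs test.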

| Structure (SMILES) | cell growth [%] |
| --- | --- |
| Cc1[nH]c(=O)[nH]c(=O)c1/C=C/C(=O)NC(CO)CC(C)C (centres undefined) | 94.2 ± 22 |
| Nc1ccc2c(c1)S(=O)(=O)c1cc(N)ccc1-2 | 112 ± 21 |
| CC(C)(C)OC(=O)NC(Cc1ccccc1)C(=O)OCN1C(=O)C2C3C=CC(C2C1=O)C1C2C(=O)N(COC(=O)C(Cc4ccccc4)NC(=O)OC(C)(C)C)C(=O)C2C31 (centres undefined) | 109 ± 26 |
| CCC1=C(C[C@H]2NCCc3cc(OC)c(OC)cc32)C[C@H]2c3cc(OC)c(OC)cc3CCN2C1 | 21.1 ± 7.4 |
| CN1c2c(nc(N)[nH]c2=O)NCC1CCNc1ccc(C(=O)NC(CCC(=O)O)C(=O)O)cc1 (centres undefined) | 101 ± 20 |
| c1ccc2c(c1)nnn1c3cnccc3nc21 | 58.8 ± 9.3 |
| O=C(/C=C/c1c(O)ccc2ccccc12)c1cccc(O)c1 | 94.3 ± 20 |
| CC(/C=C/C(O)=C1/C(=O)CNC1=O)=C\[C@@H](C)[C@H]1O[C@]2(C)O[C@@H](C(=O)[C@@H]3O[C@@]32C)[C@@H]1C | 60.3 ± 14 |
| O=C(N=Nc1c(O)[nH]c2ccccc12)c1ccccc1O | 105 ± 11 |
| O=C(N=Nc1c(O)[nH]c2c(Cl)cc(Cl)cc12)c1ccccc1O | 93.1 ± 22 |
| Cc1ccc2[nH]c(O)c(N=Nc3ccccc3[N+](=O)[O-])c2c1 | 108 ± 15 |
| COc1cc(O)c2c(c1)C(=O)c1cc3c(c(O)c1C2=O)C(OC1OC(C)C(O)C(O)C1OC)C(OC)C(C)(O)C3=O (centres undefined) | 17.1 ± 7.5 |
| BrCCC[P+](c1ccccc1)(c1ccccc1)c1ccccc1 | 42.9 ± 7.3 |
| CO[C@@H]1C[C@](C)(O)Cc2cc3c(c(O)c21)C(=O)c1c(O)cc2c(c1C3=O)O[C@@H]1O[C@@]2(C)[C@H](O)[C@@H](N(C)C)[C@@H]1O | 37.7 ± 42 |
| O=C1C=CC(CC(=O)c2ccc3ccccc3c2)O1 (centres undefined) | 112 ± 18 |
| Nc1ncnc2c1ncn2C1OC(CO)C(O)C1O (centres undefined) | 111 ± 13 |
| COc1ccc2oc(-c3ccncc3)cc(=O)c2c1 | 122 ± 9.1 |
| C[C@H](CSC(=O)c1ccccc1)C(=O)N1c2ccccc2C[C@H]1C(=O)O | 90.9 ± 9.5 |
| Nc1ccn([C@@H]2O[C@H](CO)[C@@H](O)[C@@H]2O)c(=O)n1 | 76.6 ± 11 |
| NC1(C(=O)O)CCCC1 | 84.9 ± 15 |

| Structure (SMILES) | cell growth [%] |
| --- | --- |
| Cc1ccc([S+](c2ccccc2)c2cc(C)ccc2C)cc1.O=C(OC(C(=O)[O-])C(OC(=O)c1ccccc1)C(=O)O)c1ccccc1 (centres undefined) | 43.6 ± 5.1 |
| CO[C@H]1C[C@@H]2CC[C@@H](C)[C@@](O)(O2)C(=O)C(=O)N2CCCC[C@H]2C(=O)O[C@H]([C@H](C)C[C@@H]2CC[C@@H](O)[C@H](OC)C2)CC(=O)[C@H](C)/C=C(\C)[C@@H](O)[C@@H](OC)C(=O)[C@H](C)C[C@H](C)/C=C/C=C/C=C/1C | 97 ± 21 |
| O=C(CC(=O)c1ccccc1)CC(O)(c1ccccc1)c1ccccc1 | 124 ± 18 |
| CN1CCC23c4ccccc4NC1C21CCN(C)C3Nc2ccccc21 | 118 ± 10 |
| CCC1CN2CCc3cc(OC)c(OC)cc3C2CC1CC1c2cc(OC)c(OC)cc2CCN1C(=O)C1CCCN1C(=O)OCc1ccccc1 (centres undefined) | 122 ± 21 |
| CCN(CC)CCNC(=O)c1nn(-c2ccc(Cl)cc2)c2c1CCc1cc(OC)ccc1-2 | 79.1 ± 11 |
| COc1cc2c3c(n(C)c(=O)c2cc1OC)-c1cc2c(cc1C3=O)OCO2 | 101 ± 38 |
| CN(C)c1cccc(/C=C(\C#N)c2ccccc2)c1 | 66.6 ± 7.2 |
| CCOC(=O)/C(=C/c1ccc(N(C)C)cc1)N(CC)CC | 85 ± 9.3 |
| N#CC(c1ccccc1)N(CCCCCCN(C(=O)c1ccccc1)C(C#N)c1ccccc1)C(=O)c1ccccc1 (centres undefined) | 122 ± 23 |
| CCOC(C)C(C=NNC(N)=S)=NNC(N)=S (centres undefined) | 23 ± 5.7 |
| O=C(Nc1ccc2c(c1)oc(=O)c1ccccc12)C(Cl)Cl | 10.2 ± 2.1 |
| Nc1cc2[nH]cnc2c(=O)[nH]1 | 77.1 ± 7.5 |
| O=C(c1ccccc1)C1OC12C(=O)Nc1c(Cl)cc(Cl)cc12 (centres undefined) | 94.6 ± 19 |
| COc1ccc2cc3[n+](cc2c1OC)CCc1cc2c(cc1-3)OCO2 | 57.3 ± 7.4 |
| CN(C)c1ccc(/C=c2/sc3nc(=O)c(-c4ccccc4NC(=O)C(F)(F)F)nn3c2=O)cc1 | 83.4 ± 18 |
| CC(=O)NC1C(OCc2ccccc2)OC(CO)C(O)C1OC(C)C(=O)NC(C(=O)NC(CCC(=O)NCCCCNc1c2ccccc2nc2cccc([N+](=O)[O-])c12)C(N)=O)C(C)C (centres undefined) | 105 ± 21 |
| O=C1C(C(O)(C(F)(F)F)C(F)(F)F)CCC1C(O)(C(F)(F)F)C(F)(F)F (centres undefined) | 104 ± 18 |
| Nc1ccc(N)c2c1C(=O)c1ccccc1C2=O | 97.9 ± 12 |
